Shown is part of a subset that was picked to be rich in hits.
DT40 TDP1 no CPT = qHTS for Inhibitors of human tyrosyl-DNA phosphodiesterase 1 (TDP1): qHTS in cells in absence of CPT | DT40 Tdp1-/- hTDP1 cells, no CPT, ATP luminescence, 48 h | Potency, µM (top dose mostly 46.2 µM), without a hit: at the highest dose activity change, negative = growth inhibition, hits mostly inhibitors | hit rate 15% among 420,000 | AID 686978, 2013; further: potency means the concentration at half of the fitted maximal effect; nearly all actives have a fitted effect of over 55% in size
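Luminescent ATP content (CellTiter-Glo) served as the growth readout. Knockout chicken DT40 cells expressing human TDP1 were exposed to compounds without camptothecin for a minimum 48 hr at 37 °C.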
HT1080NT lethal = qHTS for induction of synthetic lethality in tumor cells producing 2HG: qHTS for the HT-1080-NT fibrosarcoma cell line; HT-1080-NT fibrosarcoma viability, CellTiter-Glo ATP luminescence, 48 h; Potency, µM (top dose mostly 46.1 µM), for the others: top-dose activity, negative = less viability, hits mostly cytotoxic; AID 686970, 2013; hit rate 1.6% among 360,000;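 further: NT is the 2HG producing partner of a matched IDH1 knockdown line; potency means the concentration at half of the fitted maximal effect; 0% = DMSO-treated cells and -100% = media-only wells without cells; nearly all actives have a fitted effect of over 55% in size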
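Toxicity toward the 2HG-producing NT line was scored as %Activity, normalised to DMSO and no-cell wells, from CellTiter-Glo luminescence after 48 hours' treatment.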
HT1080 IDH1KD tx = qHTS for induction of synthetic lethality in tumor cells producing 2HG: qHTS for the HT-1080-IDH1KD cell line | HT-1080 IDH1 knockdown viability, ATP luminescence, 48 h | Potency, µM (top dose mostly 46.1 µM), for the others: top-dose activity, negative = toxicity, most hits filed as cytotoxic | hit rate 2% among 360,000;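 further: potency means the concentration at half of the fitted maximal effect; 0% = DMSO wells and -100% = cell-free medium wells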
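In this qHTS, HT-1080 cells depleted of IDH1 are exposed for 48 h at 37 °C to compound titrations. Toxicity is scored from CellTiter-Glo luminescence, with DMSO as full viability and medium alone as none.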
ALOX12 inh = Primary qHTS assay for inhibitors of human arachidonate 12S-lipoxygenase (ALOX12): Round 2; Polyunsaturated fatty acid lipoxygenase ALOX12 (Homo sapiens), P18054; purified 12hLO, xylenol orange hydroperoxide absorbance; Potency, µM (highest dose often 108 µM), without a hit: top-dose activity change, negative = inhibition, usual class: inhibitors; hit rate 1.1% among 580,000; further: potency means the concentration at half of the fitted maximal effect
Target sequence (P18054 whole entry, looked up): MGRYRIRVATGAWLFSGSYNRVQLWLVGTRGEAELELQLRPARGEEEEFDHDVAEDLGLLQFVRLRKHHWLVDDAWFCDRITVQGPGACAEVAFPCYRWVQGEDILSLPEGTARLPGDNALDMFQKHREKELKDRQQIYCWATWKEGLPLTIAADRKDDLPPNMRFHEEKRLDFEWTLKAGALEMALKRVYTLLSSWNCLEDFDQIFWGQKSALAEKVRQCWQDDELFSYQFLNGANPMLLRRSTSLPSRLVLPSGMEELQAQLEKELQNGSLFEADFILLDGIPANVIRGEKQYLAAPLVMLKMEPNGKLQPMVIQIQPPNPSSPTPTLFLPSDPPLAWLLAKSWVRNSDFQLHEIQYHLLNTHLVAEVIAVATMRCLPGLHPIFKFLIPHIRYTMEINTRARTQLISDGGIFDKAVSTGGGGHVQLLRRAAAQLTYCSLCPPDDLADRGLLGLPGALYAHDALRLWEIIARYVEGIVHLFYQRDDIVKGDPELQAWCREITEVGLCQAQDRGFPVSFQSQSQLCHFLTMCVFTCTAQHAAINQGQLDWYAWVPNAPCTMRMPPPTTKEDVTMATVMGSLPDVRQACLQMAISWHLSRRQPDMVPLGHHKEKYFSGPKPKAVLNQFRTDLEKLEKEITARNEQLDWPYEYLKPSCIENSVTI
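Purified human 12hLO (150 nM final) in 25 mM Hepes, 0.01% Triton X-100, pH 7.0 was preincubated 15 min at room temperature with compound. Then 40 uM arachidonic acid was added, 30 min. Hydroperoxide was read by Fe-XO absorbance ratio 573/405 nm.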
IL-1B inflam inh = qHTS for Inhibitors of Inflammasome Signaling: IL-1-beta AlphaLISA Primary Screen. THP-1 LPS/ATP IL-1B secretion, AlphaLISA, 16 h; hits give low values. activity change, % at 57.5 µM. hit rate 4.7% among 360,000. AID 743279, 2014; in the data active means activity change below about -50%; inconclusive means mostly about -30% to -49%
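THP-1 cells pretreated 1 hr with compounds (up to 57.5 uM final), then stimulated with LPS (250 ng/mL final) plus ATP (1.25 mM final); secreted IL-1B measured by AlphaLISA after 16 hr, decreased signal indicating inhibition.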
DT40 TDP1 CPT = qHTS for Inhibitors of human tyrosyl-DNA phosphodiesterase 1 (TDP1): qHTS in cells in presence of CPT | hit rate 12% among 420,000 | chicken DT40 Tdp1-/-;hTDP1 cells + 20 nM CPT, ATP luminescence, 48 h | Potency, µM (highest dose often 46.2 µM), for inactives: at the top dose activity change, negative = growth inhibition, usual class: inhibitors; further: potency means the concentration at half of the fitted maximal effect; nearly all actives have a fitted effect of over 55% in size
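Cell growth measured by CellTiter-Glo luminescence after a minimum 48 h, 37 C compound exposure with 20 nM CPT in Tdp1-knockout DT40 cells stably expressing hTDP1, seeded 400/well; qHTS titration format.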
* hit, by the source's call; [ ] = another dose, or the depositor's remark. Unless noted, the call rests on the fitted dose curve; in most records, active means well fitted curve in the direction sought with a large enough effect; inconclusive means small, poorly fitted or top-dose-only effect, or another doubt; inactive means no such curve, though single readings can be large; an effect the other way counts as inactive or inconclusive. Unless noted, on the % scale 0 is the no-effect control and ±100 the full control effect.

CCOC(=O)N1CCN(C(=O)c2ccc3nc(SCc4ccc(F)cc4)n(C)c3c2)CC1 was read as DT40 TDP1 no CPT 21µM*, HT1080NT lethal -8%, HT1080 IDH1KD tx -7%, ALOX12 inh 148%, IL-1B inflam inh inconclusive and DT40 TDP1 CPT 23µM*.
`CC1(C)OC2=C(C(=O)c3ccccc3C2=O)[C@H](NCc2ccccc2)[C@H]1O` gave ALOX12 inh -31%[57.4 µM].
For Cc1ncsc1CN1CC(N(Cc2ccccc2)C2CCOCC2)C1 the results were ALOX12 inh 61%.
For COc1cc(CN2CCN(CCCc3ccccc3)C(CCO)C2)cc(OC)c1O (stereo not given) the results were DT40 TDP1 no CPT 6.5µM*, HT1080NT lethal 1%, HT1080 IDH1KD tx 2%, ALOX12 inh inconclusive, IL-1B inflam inh 21 and DT40 TDP1 CPT 6.5µM*.
For Cc1ccc2nc(SCc3nnc(-c4cccs4)o3)[nH]c2c1 the results were DT40 TDP1 no CPT 12µM*, HT1080NT lethal -4%, HT1080 IDH1KD tx -11%, ALOX12 inh 13%, IL-1B inflam inh 3 and DT40 TDP1 CPT inconclusive.
Screening COc1ccc(-c2ccc(CCC(=O)Nc3ccc(OC)c(Cl)c3)o2)cc1 returned ALOX12 inh -63%.
Cn1sc2ccccc2c1=O was read as DT40 TDP1 no CPT 1.6µM*, HT1080NT lethal inconclusive, HT1080 IDH1KD tx inconclusive, ALOX12 inh -35%, IL-1B inflam inh -100* and DT40 TDP1 CPT 2.3µM*.
Screening O=C(CSc1nnnn1C1CC1)c1ccc2c(c1)Cc1ccccc1-2 returned ALOX12 inh 114%.
`COc1ccc(S(=O)(=O)N2CCN(CC(=O)c3ccc(O)c(O)c3)CC2)cc1` gave DT40 TDP1 no CPT inconclusive, HT1080NT lethal 0%, HT1080 IDH1KD tx -17%, ALOX12 inh inconclusive, IL-1B inflam inh 21 and DT40 TDP1 CPT inconclusive.
For CC(C)C1C(C#N)=C(N)Oc2n[nH]c(-c3ccc4ccccc4c3)c21 (stereo not given) the results were DT40 TDP1 no CPT 10µM*, HT1080NT lethal inconclusive, HT1080 IDH1KD tx inconclusive, ALOX12 inh inconclusive, IL-1B inflam inh 5 and DT40 TDP1 CPT inconclusive.
For NC(=S)NN=C(c1ccc(F)cc1)C1CC1 the results were DT40 TDP1 no CPT inconclusive, HT1080NT lethal 12%, HT1080 IDH1KD tx 17%, ALOX12 inh -11%, IL-1B inflam inh -86* and DT40 TDP1 CPT 21µM*.
`COc1cccc(-n2cnnc2SC(C)C(=O)Nc2cccc(C(C)=O)c2)c1` (stereo not given) gave ALOX12 inh 8%.
C(=N\N=C(c1ccccc1)c1ccccc1)/c1ccncc1 was read as ALOX12 inh -15%.
COc1ccc(C(=O)N2CCN(c3ccc(NC(=O)c4cccs4)cc3)CC2)cc1 was read as DT40 TDP1 no CPT inconclusive, HT1080NT lethal 1%, HT1080 IDH1KD tx 5%, ALOX12 inh 64%, IL-1B inflam inh inconclusive and DT40 TDP1 CPT inconclusive.
For CC(C)(C)c1ccc(-c2nc(NCc3cccnc3)c3ccccc3n2)cc1 the results were DT40 TDP1 no CPT inconclusive, HT1080NT lethal 2%, HT1080 IDH1KD tx -17%, ALOX12 inh -9%, IL-1B inflam inh -65* and DT40 TDP1 CPT inconclusive.
`COc1ccc(NC(=O)C(=O)c2cn(CC(=O)N3CCCC3)c3ccccc23)cc1OC` gave DT40 TDP1 no CPT 13µM*, HT1080NT lethal -2%, HT1080 IDH1KD tx -23%, ALOX12 inh 13%, IL-1B inflam inh -27 and DT40 TDP1 CPT 16µM*.
Screening Cc1ccc(C)c(N2CCN(C(=O)Cn3cnc4onc(-c5ccc(F)cc5)c4c3=O)CC2)c1 returned DT40 TDP1 no CPT inconclusive, ALOX12 inh -12% and DT40 TDP1 CPT 23µM*.
For Cc1cc(Br)cnc1NC(=S)Nc1ccc(F)cc1F the results were DT40 TDP1 no CPT inconclusive, HT1080NT lethal -5%, HT1080 IDH1KD tx -4%, ALOX12 inh 14µM*, IL-1B inflam inh -24 and DT40 TDP1 CPT -13%.

Screening results deposited in PubChem BioAssay by National Center for Advancing Translational Sciences (NCATS).
